Screen size: about 360,000 compounds; about 10,000 (2.8%) were called active. Inconclusive results (about 4%) are left out. What follows is part of a selection rich in actives, with near analogues and random picks from the rest. A number with no mark means an inactive call. Calls follow the shape of the dose curve; as a rule, active = well fitted inhibition curve with a large enough effect; inconclusive = small, poorly fitted or top-dose-only effect; inactive = flat fitted curve, though single readings scatter.
% is scaled to controls: 0 for no effect and ±100 for the full control effect; potency is read from the fitted curve at half-maximal effect.

In the assay the target is Serine/threonine-protein kinase PLK1 (Homo sapiens) (UniProt P53350). The assay is described as follows: qHTS for Inhibitors of PLK1-PDB (polo-like kinase 1 - polo-box domain): Primary Screen. Also: nearly all actives have a fitted effect of over 65% in size. As to max response, negative = inhibition: series mostly up to about 57 µM. The conditions noted are these: Plk1 PBD binding of FITC phosphopeptide, fluorescence polarization. The text has this: The polo-like kinase 1 (Plk1) is a member of a conserved subfamily of serine / threonine protein kinases that plays a pivotal roles in cell proliferation. It has a C-terminal non-catalytic region called the polo-box domain (PBD) that plays a crucial role in the subcellular localization of the Plk1. […] Furthermore, depletion of the overexpressed Plk1 by RNAi efficiently induces apoptotic cell death in cancer and reduces tumor growth in mouse xenograft models. Thus, targeting Plk1 is an appealing strategy for anti-cancer therapy. Therefore, this project aimed to screen the Molecular Libraries Small Molecule Repository (MLSMR) using a novel approach to find inhibitors that target the Plk1 PBD instead of the conventional N-terminal catalytic domain. This project employed a fluorescence polarization (FP) assay using a FITC-conjugated phospho-9-mer (p-9-mer) peptide and purified human Plk1 PBD protein. The identified small molecule inhibitors of Plk1 PBD can then further be developed into useful tools for biomedical and clinical research that complements or replaces current relevant disease therapy. NIH Chemical Genomics Center [NCGC] NIH Molecular Libraries Probe Centers Network [MLPCN] MLPCN Grant: MH100728 Assay Submitter (PI): Kyung Lee, NCI
Serine/threonine-protein kinase PLK1 (Homo sapiens), sequence (P53350 whole entry, looked up, the tested form may be a part): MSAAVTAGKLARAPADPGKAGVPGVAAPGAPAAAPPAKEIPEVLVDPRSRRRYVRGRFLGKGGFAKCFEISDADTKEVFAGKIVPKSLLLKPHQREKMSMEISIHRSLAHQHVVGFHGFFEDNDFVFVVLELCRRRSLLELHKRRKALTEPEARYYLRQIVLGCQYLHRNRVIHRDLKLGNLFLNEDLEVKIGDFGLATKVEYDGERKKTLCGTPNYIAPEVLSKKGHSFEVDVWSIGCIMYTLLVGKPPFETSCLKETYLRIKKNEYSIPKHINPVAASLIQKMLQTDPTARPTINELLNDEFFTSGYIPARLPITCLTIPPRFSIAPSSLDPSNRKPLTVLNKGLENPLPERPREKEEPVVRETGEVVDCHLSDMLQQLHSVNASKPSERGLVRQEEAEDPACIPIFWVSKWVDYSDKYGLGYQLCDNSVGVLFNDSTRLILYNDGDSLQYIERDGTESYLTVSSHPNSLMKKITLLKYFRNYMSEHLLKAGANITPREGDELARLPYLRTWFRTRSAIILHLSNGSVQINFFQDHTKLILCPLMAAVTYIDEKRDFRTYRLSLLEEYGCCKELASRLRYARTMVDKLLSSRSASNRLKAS
Four microliter of 25 nM FITC-p-9-mer + 60 nM Plk1 PBD in buffer solution (final concentrations 25 nM and 60 nM respectively) or 4 uL of 25 nM FITC-p-9-mer (final concentration 25 nM) in buffer will be dispensed into a 1,536 Greiner medium-binding black solid plate. Small molecules at final concentrations of 18 nM to 57 uM and positive control phospho-9-mer (sequence: Ac-PPLHSpTAI-NH2) at final concentrations 26 nM to 57 uM and phospho-13-mer (sequence: Ac-[…]pTAI-NH2) at final concentrations of 1 nM to 2.3 uM will be pin-transferred (23 nL) to the plate via a Kalypsys pin-tool robotics equipped with a 1,536-pin array. The reaction plate will be centrifuged for 1 min at 1000 rpm and incubated at room temperature for 10 min. The FITC fluorescence signals will be read using the PerkinElmer ViewLux plate reader at 480 / 20 nm excitation and 540 / 20 nm S and P polarization emission wavelengths. Reagent bottles will be kept submerged into 4 °C recirculating chiller bath and all liquid lines will be covered with aluminum foil to minimize degradation. Library plates will be screened starting from the lowest to the highest concentrations to minimize compound carryover. Vehicle only plates, with DMSO being pin-transferred instead of compound solutions, will be included regularly throughout the screen to record any systematic shifts in assay signal.
For `CCn1c(CNC(=O)c2ccccc2)nnc1SCC(=O)N1CCN(c2ccccc2)CC1`, the max response, negative = inhibition is -1.21%.

On to `C/C=N/NC(=O)CCCC(=O)N/N=C/C`, for which the Potency is 29.9 µM (active).

On to `Nc1ccc(C(=O)N2CCN(S(=O)(=O)c3ccc(Cl)cc3)CC2)cc1[N+](=O)[O-]`, for which the max response, negative = inhibition is -9.21%.

As to `COCCCn1cc(CN2CC(N(C)C)CS2(=O)=O)nn1` (configuration not stated), the max response, negative = inhibition was 2.09%.

For `O=C(CSc1nnc(-c2ccco2)n1-c1ccccc1)NCCc1ccccc1`, the max response, negative = inhibition was -10.6%.

Consider `CSc1sc(C(=O)NC(=O)NCc2cccnc2)c(C)c1-c1ccon1`, for which the max response, negative = inhibition is -0.192%.

As to `C=CCn1c(=S)[nH]c2nc3c(cc2c1=O)COC(C)(C)C3`, the max response, negative = inhibition was 1.98%.

For the compound `COC(=O)c1cccc(NC(=O)c2cccc(N3C(=O)CCC3=O)c2)c1`, the max response, negative = inhibition is -2.1%.

For the compound `CCN1CCC2(CC1)N=C(c1ccc(F)cc1)C(=S)N2C(=O)c1ccc(C)cc1`, the Potency is 15 µM (active).

In the case of `OC[C@@H]1CN(C2CCCC2)C[C@H](n2cnc3c(NC4CCC4)ncnc32)O1`, the max response, negative = inhibition is -3.48%.

On to `CCCS(=O)(=O)NC(=O)C1(C)CCCN(C(=O)c2ccnc(Cl)c2)C1` (configuration not stated), for which the max response, negative = inhibition is 3.92%.

As to `CCOC(=O)c1c(NC(=S)NC(=O)/C=C/c2cccs2)sc(C)c1C`, the max response, negative = inhibition was -3.87%.

In the case of `CCC(Oc1ccccc1)C(=O)OCC(=O)Nc1c(C)nn(-c2ccccc2)c1C` (configuration not stated), the max response, negative = inhibition was -0.819%.

`COc1ccc(C(CNC(=O)CSc2ccccc2)N2CCOCC2)cc1` (configuration not stated): the max response, negative = inhibition was -29.4%.

For the compound `Nn1c(SCC(=O)Nc2nccs2)nnc1-c1ccco1`, the max response, negative = inhibition was -17.8%.

In the case of `O=C(c1cccs1)N1C[C@H](n2cc(C3CC3)nn2)[C@@H](O)C[C@@H]1c1ccccc1`, the max response, negative = inhibition is 0.263%.

Regarding `Nc1c(C(=O)O)cnn1-c1ccccc1`, the Potency was 23.8 µM (active).

As to `CSc1ncnc2c1ncn2CCCNCC(C)c1ccccc1` (configuration not stated), the max response, negative = inhibition was 1.77%.

Consider `NC(=O)c1c(NC(=O)CSc2nnc(-c3ccco3)n2N)sc2c1CCCC2`, for which the Potency was 15 µM (active).

`Cc1nn(-c2ccc(F)cc2)c(Cl)c1/C=C(/CCC(=O)O)c1nc2ccccc2s1`: the Potency was 59.7 µM (active).

As for `Cc1cc(C)cc(NC(=O)CN2C(=O)c3ccccc3C2=O)c1`, the max response, negative = inhibition is -3.07%.

As to `CN(C)CCCn1c(=O)n(Cc2ccccc2)c(=O)c2c3c(sc21)CCCCC3`, the max response, negative = inhibition is -1.79%.

`O=C(CSc1nc2ccccc2c(=O)[nH]1)Nc1nc(-c2ccc(Br)cc2)cs1`: the max response, negative = inhibition was -29%.

`O=C(COC(=O)c1cccc(Cl)c1Cl)NC1CCCCCC1`: the max response, negative = inhibition was -7.54%.

In the case of `Cc1nc(C(F)(F)F)ccc1C(=O)N1CCC1(C)C(=O)NS(=O)(=O)c1ccc(F)cc1F` (configuration not stated), the max response, negative = inhibition was 1.72%.

As for `COc1ccc(C2C3=C(CCCC3=O)N(CC(=O)O)C3=C2C(=O)CCC3)cc1`, the max response, negative = inhibition is -11.9%.

For `CCOc1ccc(N2C(=O)CSC2=NC#N)cc1`, the max response, negative = inhibition is -14.5%.

For `C=CCC[C@H](CCCCC)OC(=O)/C=C/[C@H](O)[C@@H](O)C[C@@H](O)CC=C`, the max response, negative = inhibition was -13.7%.

Regarding `COc1ccc(C2CC(c3cccc(OC)c3)=NN2c2ccc(S(N)(=O)=O)cc2)cc1` (configuration not stated), the max response, negative = inhibition is -4.37%.

For `CCC(C(=O)NC(C)(C)C)n1c(-c2ccccc2)nc2ccccc21` (configuration not stated), the max response, negative = inhibition is 0.0436%.

For the compound `N#Cc1ccccc1-n1c(N)c(C(=O)N2CCCC2)sc1=S`, the Potency was 4.23 µM (active).

`Nc1ccc(C(=O)Nc2ccccc2N)cc1`: the max response, negative = inhibition is -11.6%.

Take `CCN=C1SC(CC(=O)Nc2ccc(C)cc2)C(=O)N1CC` (configuration not stated): the max response, negative = inhibition was -1.27%.

On to `CCc1nc2ccc(C(=O)NC3CCN(Cc4ccccc4)CC3)cn2c1N(CC)CCOC`, for which the max response, negative = inhibition was -18.3%.

Consider `Cc1ccc(S(=O)(=O)N2CCN(C(=O)N3CCOCC3)CC2)c(C)c1`, for which the max response, negative = inhibition is 3.35%.

Turning to `Cc1cc(C(=O)OCC(=O)Nc2nccs2)c2ccccc2n1`, the Potency is 3.36 µM (active).

With `Cc1cccc(C)c1NC(=O)CNC(=O)c1ccc(N2CCOCC2)c([N+](=O)[O-])c1`, the max response, negative = inhibition is -13.7%.

Take `O=C(Nc1ccc(F)cc1)Nc1nnc([C@H]2C[C@H](O)[C@@H](CO)O2)s1`: the max response, negative = inhibition was 3.58%.

Regarding `NS(=O)(=O)c1ccc(NC(=S)N2CCCC2)cc1`, the max response, negative = inhibition was -13.8%.

With `CN(C(=O)COC(=O)c1cc(-c2ccco2)nc2ccccc12)C1CCS(=O)(=O)C1` (configuration not stated), the Potency is 18.9 µM (active).

`COCCCNc1ccn2nc(-c3ccc(CC(C)C)cc3)cc2n1`: the max response, negative = inhibition is -1.25%.

Consider `CCOC(=O)C1(CCOC)CCN(Cc2cc3ccccc3s2)CC1`, for which the Potency is 10.6 µM (active).
